Paper PMC7819943, “Rice protein-binding microarrays: a tool to detect cis-acting elements near promoter regions in rice”
The full ranking holds about 35,000 sequences; the median of “fluorescence intensity (a.u.)” is about 10,000, and the highest 2% start at about 52,000. What follows is part of a selection rich in the highest values, with near analogues and random picks from the rest.

biological target: T1, OsWOX13 (Oryza sativa, UniProt Q5QMM3 1-267); test: protein-binding microarray (RPBM); PBS, 2% BSA, 51.3 ng/ul salmon testes DNA, 50 uM zinc acetate, 200 nM TF, 25 C, 1 h; high values mean tight binding; details: protein: recombinant; tags: N-terminal polyhistidine and DsRed monomer fusion (pET32a); label: CyDye5-dUTP incorporated in the synthesized complementary strand; 3' TTTTT single-stranded linker to array surface; dsDNA, one strand shown
T1 sequence: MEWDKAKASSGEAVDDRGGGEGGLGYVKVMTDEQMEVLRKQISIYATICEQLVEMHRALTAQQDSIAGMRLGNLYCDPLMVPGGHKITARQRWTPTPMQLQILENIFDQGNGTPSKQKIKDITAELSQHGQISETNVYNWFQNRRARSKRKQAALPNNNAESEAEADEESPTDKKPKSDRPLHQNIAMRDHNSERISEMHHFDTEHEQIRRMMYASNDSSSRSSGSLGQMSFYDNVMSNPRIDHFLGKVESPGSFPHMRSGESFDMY
In short: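 A custom Agilent array was converted to double-stranded form by primer extension with Cy5-dUTP and blocked with 2% BSA. Protein at 200 nM in PBS with 2% BSA, salmon testes DNA and 50 µM zinc acetate was applied for 1 h at 25 °C, followed by washing. The proteins were polyhistidine–DsRed N-terminal fusions of transcription factors, expressed in E. coli BL21-CodonPlus and Ni–NTA-purified. The binding signal is per-feature fluorescence intensity (arbitrary units) from an Axon 4000B scanner.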

Row | Sequence | binding signal
1 | TAAGCCTAATTAGTCTATGATTAGCCATAAGTGCTACAGTCGGAGTCACCTAGTGCAG | 37800 fluorescence intensity (a.u.)
2 | ACTGATAGAATTAGCTCTATGCATAATGCATGGCTGTCTCCGGAGTCACCTAGTGCAG | 34300 fluorescence intensity (a.u.)
3 | TAAGTAATTATTTATTCTTTTCATATCATTTGATTCATTGCGGAGTCACCTAGTGCAG | 15400 fluorescence intensity (a.u.)
4 | TTTGATTGTGGTTATTGCACTGAAATTTTACAGATATTGTCGGAGTCACCTAGTGCAG | 31800 fluorescence intensity (a.u.)
5 | AATTTACACTTAATTTGCTATTTGCTATACATGTTTTCTACGGAGTCACCTAGTGCAG | 10800 fluorescence intensity (a.u.)
6 | GTTGAAGGATCTGGATGATTAGACGAGCGATGGATCAGGTCGGAGTCACCTAGTGCAG | 3720 fluorescence intensity (a.u.)
7 | CAACAGGATTGGAAGTGATCAGAGACAGGCAATGAAATCCCGGAGTCACCTAGTGCAG | 8460 fluorescence intensity (a.u.)
8 | TGTGGGATGGATTTGTGGTGATTGAGAGGGTTTGAAAGGGCGGAGTCACCTAGTGCAG | 15700 fluorescence intensity (a.u.)
9 | ATGATTAGCAGCTGATTACTGTAGCATTACTGTAGCAAATCGGAGTCACCTAGTGCAG | 45200 fluorescence intensity (a.u.)
10 | TTAAAATTTATATGTTAAATTATAGTGGTTTAAAATTTCACGGAGTCACCTAGTGCAG | 8530 fluorescence intensity (a.u.)
11 | TGTTGGTGCTGTGATTAATTGGTAATCTGCTTTTACAAGCCGGAGTCACCTAGTGCAG | 19800 fluorescence intensity (a.u.)
12 | TGGAATTCATCTAATTATATCATTTTCCTCCATACTAGCTCGGAGTCACCTAGTGCAG | 3430 fluorescence intensity (a.u.)
13 | ATCTTAATTTACCTTTCACTGCATCTAATATGTCACTTTGCGGAGTCACCTAGTGCAG | 20700 fluorescence intensity (a.u.)
14 | TTATGATTTTCATATAAATCAAATGGGACTTTAATTAATCCGGAGTCACCTAGTGCAG | 11500 fluorescence intensity (a.u.)
15 | CTCCCAATATAATTATTTTCTATTTTCACAAACTCAGATACGGAGTCACCTAGTGCAG | 5940 fluorescence intensity (a.u.)
16 | AGCCAATCAGAATCCAAATAAAACATTCTTGCAGCAGGCGCGGAGTCACCTAGTGCAG | 15900 fluorescence intensity (a.u.)
17 | TAAGATAAATTAATTGGTAACCTTGTATGTCCATAAGGGTCGGAGTCACCTAGTGCAG | 45400 fluorescence intensity (a.u.)
18 | CATGATTTGACAATATGGTGATACAGTAAATATTTGCTAACGGAGTCACCTAGTGCAG | 40600 fluorescence intensity (a.u.)
19 | TTCTGATTTGCCCCTATCTTATTGAGATTGCTTGTGTGATCGGAGTCACCTAGTGCAG | 30600 fluorescence intensity (a.u.)
20 | CCACTAACAGTCTAACAACATGATAAGGCCTCCGCAACCACGGAGTCACCTAGTGCAG | 3920 fluorescence intensity (a.u.)
21 | GTGATTGATGTAAATGCCTTAACGGTCCAGCACCTCAGCTCGGAGTCACCTAGTGCAG | 61200 fluorescence intensity (a.u.)

Row | Sequence | binding signal
22 | ATTGATGATTGAAATTTGCTGTGCAAATCGAGAACTGAAGCGGAGTCACCTAGTGCAG | 53500 fluorescence intensity (a.u.)
23 | CGAATCTAAACAATCAATATTTAATTATACTTCCTCTAGACGGAGTCACCTAGTGCAG | 12600 fluorescence intensity (a.u.)
24 | TTCTGCTGCACCTAATTAATTAAATTTCCCCGCTATAATTCGGAGTCACCTAGTGCAG | 11300 fluorescence intensity (a.u.)
25 | CTGATGATTCACCCATGATCGATTGCTCGATCCGTTTAAGCGGAGTCACCTAGTGCAG | 3710 fluorescence intensity (a.u.)
26 | CAAATTTAAATTTGAATTATATCCGATTTAAATTTGAATTCGGAGTCACCTAGTGCAG | 21800 fluorescence intensity (a.u.)
27 | AGCCTAATTAATCCGTCATTAGCAAATATTTACTGTAGCACGGAGTCACCTAGTGCAG | 28400 fluorescence intensity (a.u.)
28 | AGCCCGATAATTAGATTGATTATAGACATGACTACATATACGGAGTCACCTAGTGCAG | 18200 fluorescence intensity (a.u.)
29 | TGCTTAATTAATTATGTGCTAATGAGGTCTTTCATTTTACCGGAGTCACCTAGTGCAG | 56100 fluorescence intensity (a.u.)
30 | ATTATATATTTAATAAAATTAATTTGGTGTTGTATATTTACGGAGTCACCTAGTGCAG | 8780 fluorescence intensity (a.u.)
31 | ATGTGATTATTTCGTCCTGCTGTAAACTTGGTGCAAGTGACGGAGTCACCTAGTGCAG | 18600 fluorescence intensity (a.u.)
32 | CAGGTGTGATTGAAGTGATGTACTCAACTTACACCCGGGCCGGAGTCACCTAGTGCAG | 54400 fluorescence intensity (a.u.)
33 | CTGATTAGTGATTTATTTAATTTGAGGAATCATTTTGGCACGGAGTCACCTAGTGCAG | 64900 fluorescence intensity (a.u.)
34 | TCTAGAGAATTAGCCCTGATTATAATGTGAGACTTTGCATCGGAGTCACCTAGTGCAG | 4870 fluorescence intensity (a.u.)
35 | AAATGATTGAATCCTAGAAACTCTGACCTATACAAGTGGTCGGAGTCACCTAGTGCAG | 60500 fluorescence intensity (a.u.)
36 | TCATAACTATTTTAATTGACATACAAACAATGAGGCGGCACGGAGTCACCTAGTGCAG | 58300 fluorescence intensity (a.u.)
37 | ATTAATTATCTAATTAATTAATTAGCCCATCTGCTTACTTCGGAGTCACCTAGTGCAG | 65000 fluorescence intensity (a.u.)
38 | AATACAATTAATTACAGTTAATTAAATGATAGAAAGAGTTCGGAGTCACCTAGTGCAG | 55400 fluorescence intensity (a.u.)
39 | TACAATTGATTATGTAAAGTTTGTGTCTTGTACTAGAGGGCGGAGTCACCTAGTGCAG | 43900 fluorescence intensity (a.u.)
40 | ATGGTTTGACTTGGATAAACTGGATTCTTAACTCAAACCTCGGAGTCACCTAGTGCAG | 3410 fluorescence intensity (a.u.)
41 | TGCTCAATCACACACACACACGCGTGTAATATTAAGATTTCGGAGTCACCTAGTGCAG | 10500 fluorescence intensity (a.u.)
42 | GTTGTATGATTGACACTAGATCGAGAAAAGGTGCGACAAACGGAGTCACCTAGTGCAG | 23500 fluorescence intensity (a.u.)

Row | Sequence | binding signal
43 | ATTTTCTCAATTTATCTCACTCATATAAACTCCAAATTGGCGGAGTCACCTAGTGCAG | 6170 fluorescence intensity (a.u.)
44 | TGATGATTTAACTGTGTTGCATGAATTCATTCCTATTTGACGGAGTCACCTAGTGCAG | 29500 fluorescence intensity (a.u.)
45 | TATGAATGCATTATGATTACTATTTGCTAATCATAAGTGGCGGAGTCACCTAGTGCAG | 11000 fluorescence intensity (a.u.)
46 | TTCAATTGATATAGACACAGATCTATGTGATTCACTGACACGGAGTCACCTAGTGCAG | 21700 fluorescence intensity (a.u.)
47 | GATAGATAGATAGATAGATAGATAGATAGATACTAGTACACGGAGTCACCTAGTGCAG | 37000 fluorescence intensity (a.u.)
48 | ATTAATTATTTATTTCTTATATTACAGATTTTCAGTATATCGGAGTCACCTAGTGCAG | 18600 fluorescence intensity (a.u.)
49 | GTGATTGACTGATTGTGTGATTGTGTGAAGTGTATTGGTTCGGAGTCACCTAGTGCAG | 65000 fluorescence intensity (a.u.)
50 | GGTGTCTTGATTGATATGATTTAAATTATTCTTGGTCTTGCGGAGTCACCTAGTGCAG | 58500 fluorescence intensity (a.u.)
51 | TCCCAATTAAGTCAATCAGTAATAATAAATAATTATGAACCGGAGTCACCTAGTGCAG | 32500 fluorescence intensity (a.u.)
52 | CTTAATTAATTAATAGCAGCAGCAATGCCACTGTGGCCATCGGAGTCACCTAGTGCAG | 53500 fluorescence intensity (a.u.)
53 | GTGATAATTGCAAAATTAGGAATTATGCAAGGGGTGTAGACGGAGTCACCTAGTGCAG | 49400 fluorescence intensity (a.u.)
54 | TGTATGCGATTTGATTAAACTTTTAAAATGTTGATTATTACGGAGTCACCTAGTGCAG | 4680 fluorescence intensity (a.u.)
55 | ATGTGTATGATGTGTTTGTTTATGTGTGGACTTTATAATACGGAGTCACCTAGTGCAG | 3210 fluorescence intensity (a.u.)
56 | AGTAATAAATTGATTGTATGTTATCTGGTGGTCTGAAACTCGGAGTCACCTAGTGCAG | 57400 fluorescence intensity (a.u.)
57 | CGTAATTGCATCTCTATTTTCATCTCTACTTCATTTCTCTCGGAGTCACCTAGTGCAG | 37900 fluorescence intensity (a.u.)
58 | CATCTTTGACCGGTTAAATTAGATCCTGTTCTAGATGAGGCGGAGTCACCTAGTGCAG | 3480 fluorescence intensity (a.u.)
59 | AAGTGATTGCCCTGGCTCAGAGTTGAGTAAACAATCAGGCCGGAGTCACCTAGTGCAG | 19900 fluorescence intensity (a.u.)
60 | TCTCATACAATCAACAACCTTAAACACATCAGCTCTAGTACGGAGTCACCTAGTGCAG | 4160 fluorescence intensity (a.u.)
61 | AAATCAATTACTAGTGCGCGGTTTGTTGAGGAAAAGGCAACGGAGTCACCTAGTGCAG | 6960 fluorescence intensity (a.u.)
